The panel holds about 83,000 compounds, 20% with a hit somewhere; the sample as a whole holds those more often.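 Percent growth is the endpoint: 0 to 100 indicates growth inhibition (40 means 60% inhibition), 0 means no net growth, and negative values indicate cell death.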 Activity calls are given as the source filed them. Rule for the calls: active = growth percent below 10; inactive = the rest.
Key:
Assay in all cases: NCI-60 one-dose screen, 48 h (100 = growth as untreated, 0 = no growth, -100 = all killed)
Details in all cases: 10 µM unless noted
T-47D breast = test system: T-47D breast
BT-549 breast = test system: BT-549 breast
MDA-MB-435 melanoma = test system: MDA-MB-435 melanoma
SW-620 colon = test system: SW-620 colon
MCF7 breast = test system: MCF7 breast
HCT-116 colon = test system: HCT-116 colon
HCC-2998 colon = test system: HCC-2998 colon
KM12 colon = test system: KM12 colon

Measured: growth

c1ccc(Nc2nc(-c3ccccn3)cs2)nc1
inactive: T-47D breast 26.4% | BT-549 breast 43.9% | MDA-MB-435 melanoma 30.9% | SW-620 colon 30.2% | MCF7 breast 14.7% | HCT-116 colon 10.3% | HCC-2998 colon 38.3% | KM12 colon 29%

NC(=S)N/N=C/Cc1ccccc1
inactive: T-47D breast 49.3% | BT-549 breast 119% | MDA-MB-435 melanoma 124% | SW-620 colon 102% | MCF7 breast 21.5% | HCC-2998 colon 113% | KM12 colon 107%
active: HCT-116 colon 6.31%

CCOc1c(C#N)nnc2c(C#N)c(NC(=O)c3ccccc3)nn12
inactive: T-47D breast 98.8% | BT-549 breast 102% | MDA-MB-435 melanoma 102% | SW-620 colon 102% | MCF7 breast 93.4% | HCT-116 colon 100% | HCC-2998 colon 104% | KM12 colon 101%

O=C(N=c1oc2ccccc2cc1-c1cc2ccccc2[nH]1)c1ccc(Cl)cc1
inactive: T-47D breast 47.5% | BT-549 breast 76% | MDA-MB-435 melanoma 96.4% | SW-620 colon 25.1% | MCF7 breast 30.4% | HCT-116 colon 20% | HCC-2998 colon 81.9% | KM12 colon 29.1%

COc1cccc(-c2nn(-c3ccccc3)cc2-c2ccnc(NCCNC(=O)Nc3ccc(Cl)c(Cl)c3)c2)c1
inactive: T-47D breast 12.6% | SW-620 colon 18.3%
active: BT-549 breast -4.67% | MDA-MB-435 melanoma -66.9% | MCF7 breast 6.67% | HCT-116 colon 0.717% | HCC-2998 colon -37.1% | KM12 colon -33.8%

CC/C=C1/C(=O)C=C[C@@H]1C/C=C\CCCC(=O)O
inactive: T-47D breast 71.8% | BT-549 breast 76.5% | MDA-MB-435 melanoma 54.1% | SW-620 colon 43.5% | MCF7 breast 19.8% | HCT-116 colon 35.5% | HCC-2998 colon 95.1% | KM12 colon 63.4%

COc1cccc(C(=O)NCCCNc2cc(-c3cn(-c4ccccc4)nc3-c3cccc(OC)c3)ccn2)c1
active: T-47D breast -4.96%
inactive: BT-549 breast 11% | MDA-MB-435 melanoma 40.2% | SW-620 colon 54.4% | MCF7 breast 37.5% | HCT-116 colon 30.5% | HCC-2998 colon 61.2% | KM12 colon 43.5%

COc1ccc(/C=N/C2=C(C#N)C(c3ccc(OC)cc3)c3ccc4ccccc4c3O2)cc1 (stereo not drawn)
inactive: T-47D breast 73.6% | BT-549 breast 84% | SW-620 colon 43.3% | MCF7 breast 34.4% | HCT-116 colon 71.7% | HCC-2998 colon 97.4% | KM12 colon 59.4%
active: MDA-MB-435 melanoma -10.9%

COC1=CC(=O)C[C@@H](C)[C@]12Oc1c(Cl)c(OC)cc(OC)c1C2=O
inactive: T-47D breast 105% | BT-549 breast 78.3% | SW-620 colon 81.5% | MCF7 breast 85.2% | HCT-116 colon 92.4% | HCC-2998 colon 75.5% | KM12 colon 65.5%
active: MDA-MB-435 melanoma 1.96%

CC(C)Sc1nc(NNC(N)=S)c(C#N)c(-c2ccc(F)cc2)n1
inactive: T-47D breast 83.2% | BT-549 breast 104% | MDA-MB-435 melanoma 108% | SW-620 colon 106% | MCF7 breast 99.1% | HCT-116 colon 94.6% | HCC-2998 colon 101% | KM12 colon 99%

COC(=O)[C@]12CC[C@@H](C)[C@H](C)[C@@H]1C1=CC[C@@H]3[C@@]4(C)C(C=O)=C[C@@](C)(COC(=O)/C=C/c5ccccc5)[C@@H]4[C@H](O)C[C@@]3(C)[C@]1(C)CC2
inactive: MCF7 breast 10.6%
active: T-47D breast -6.88% | BT-549 breast -7.43% | MDA-MB-435 melanoma -6.08% | SW-620 colon 5.68% | HCT-116 colon -72.5% | HCC-2998 colon -29.9% | KM12 colon 6.25%

CCCCCCCCCCCCCCCCCCOc1ccccc1CC(=O)OCCC[N+](C)(C)C
inactive: T-47D breast 72.3% | BT-549 breast 102% | MDA-MB-435 melanoma 58.3% | SW-620 colon 40% | MCF7 breast 46.5% | HCT-116 colon 64% | HCC-2998 colon 37.2% | KM12 colon 76.1%

COc1cc(C(=O)/C=C/c2c(-c3ccc(F)cc3)nc3sc(C)cn23)cc(OC)c1OC
inactive: BT-549 breast 15% | SW-620 colon 30.6% | MCF7 breast 29.5% | HCT-116 colon 20.1% | HCC-2998 colon 68.2% | KM12 colon 10.4%
active: T-47D breast 9.38% | MDA-MB-435 melanoma 3.64%

COc1ccc(C2=NN(C(=O)c3cc(OC)c(OC)c(OC)c3)C(c3ccc(Cl)cc3)C2)cc1OC (stereo not drawn)
inactive: T-47D breast 24.6% | BT-549 breast 49.9% | SW-620 colon 30.1% | MCF7 breast 18.7% | HCT-116 colon 10.6% | KM12 colon 15.9%
active: MDA-MB-435 melanoma -43.3% | HCC-2998 colon -62.4%

O=C1CC(N2C(=O)/C(=C/C(Cl)=C\c3ccc([N+](=O)[O-])cc3)SC2=S)C(=O)N1c1ccc(O)cc1 (stereo not drawn)
inactive: T-47D breast 17.2%
active: BT-549 breast -17.3% | MDA-MB-435 melanoma -12% | SW-620 colon 0.226% | MCF7 breast -11.6% | HCT-116 colon -31.2% | HCC-2998 colon -81.6% | KM12 colon -72.4%

CCc1ccccc1-n1c(-c2ccc(Cl)cc2)cc(-c2ccc(OC)cc2)c(C#N)c1=O
inactive: T-47D breast 92.3% | BT-549 breast 154% | MDA-MB-435 melanoma 89% | SW-620 colon 104% | MCF7 breast 85.6% | HCT-116 colon 94.6% | HCC-2998 colon 109% | KM12 colon 87.7%
